Screening results (PubChem BioAssay)
A selection: hits, their analogues and other compounds. The true share with any hit is near 10%.
HP1b binding inh = HTS for Inhibitors of HP1-beta Chromodomain Interactions with Methylated Histone Tails; AlphaScreen HP1-beta / biotin-H3K9me3 peptide binding; actives 0.56% (n = 390,000); Potency, µM (highest dose often 114 µM), for the others: at the highest dose activity change, negative = inhibition, actives largely listed as inhibitors; note: potency is the fitted concentration of half-maximal effect; nearly all actives have a fitted effect of over 70% in size
Target sequence (P83916 whole entry, looked up): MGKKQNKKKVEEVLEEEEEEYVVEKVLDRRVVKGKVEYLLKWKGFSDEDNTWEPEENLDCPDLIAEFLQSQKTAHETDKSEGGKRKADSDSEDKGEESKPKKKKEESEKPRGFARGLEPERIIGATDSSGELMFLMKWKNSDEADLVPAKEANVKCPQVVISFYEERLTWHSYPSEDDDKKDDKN
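HP1-beta protein (50 nM final) preincubated 30 min at room temperature with biotinylated H3(1-18)K9me3 peptide (50 nM) in PBS pH 7.4, 0.01% Tween-20, then compound added for 30 min. AlphaScreen streptavidin donor/nickel chelate acceptor beads (10 ug/mL final), 30 min dark, luminescence read.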
JMJD2A Tudor inh = qHTS Assay for Inhibitors of JMJD2A-Tudor Domain | Lysine-specific demethylase 4A (Homo sapiens), O75164 | Potency, µM (series often up to 114 µM), for the others: at the highest dose activity change, negative = inhibition, actives largely listed as inhibitors | AlphaScreen JMJD2A-Tudor / H3K4me3 peptide binding | actives 4.4% (n = 390,000); note: potency is the fitted concentration of half-maximal effect; % is set by controls: 0 for no effect and ±100 for the full control effect; nearly all actives have a fitted effect of over 50% in size
Six1-Eya2 inh = qHTS Assay for Inhibitors of the Six1/Eya2 Interaction; Homeobox protein SIX1 (Homo sapiens) + Protein phosphatase EYA2 (Homo sapiens), …; AlphaScreen GST-Six1/His-Eya2 binding, biochemical; hits give low values; activity change, % (test concentration not listed); AID 651725, 2012; actives 0.56% (n = 360,000); in the data active = activity change below about -65%; inconclusive = mostly about -30% to -63%; note: % is set by controls: 0 for no effect and ±100 for the full control effect
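Compounds are tested against tagged Six1 and Eya2 proteins bridged by glutathione donor and nickel acceptor beads; after a one-hour incubation at 37 °C without light, AlphaScreen emission is recorded.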
G9a inh = qHTS Assay for Inhibitors of Histone Lysine Methyltransferase G9a; G9a H3K9 monomethylation, AlphaScreen, 2 h; Potency, µM (doses to about 102 µM), for inactives: at the highest dose activity, negative = inhibition, most hits filed as inhibitors; actives 8.8% (n = 350,000); AID 504332, 2011; note: potency is the fitted concentration of half-maximal effect; % is set by controls: 0 for no effect and ±100 for the full control effect; nearly all actives have a fitted effect of over 75% in size
Target sequence (Q96KQ7 913-1193 limits assumed): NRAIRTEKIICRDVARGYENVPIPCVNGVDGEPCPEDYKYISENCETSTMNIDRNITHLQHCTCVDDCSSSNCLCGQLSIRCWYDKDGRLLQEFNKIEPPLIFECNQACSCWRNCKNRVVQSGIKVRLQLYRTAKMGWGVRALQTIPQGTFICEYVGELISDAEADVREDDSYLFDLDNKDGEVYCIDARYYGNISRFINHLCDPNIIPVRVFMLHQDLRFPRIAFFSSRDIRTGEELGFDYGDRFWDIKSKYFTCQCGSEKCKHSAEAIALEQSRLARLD
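Methyltransferase reactions run at room temperature for 2 h (20 nM enzyme, 500 nM biotin-H3K9 peptide, 20 uM SAM) after a 15 min compound preincubation; product detected by AlphaScreen beads and anti-H3K9me1 antibody.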
BAZ2B inh = qHTS Assay for Inhibitors of BAZ2B; Bromodomain adjacent to zinc finger domain protein 2B (Homo sapiens), Q9UIF8; AlphaScreen BAZ2B-H3K14Ac peptide displacement; Potency, µM (highest dose often 114 µM), for inactives: top-dose activity change, negative = inhibition, hits mostly inhibitors; actives 4.4% (n = 360,000); note: potency is the fitted concentration of half-maximal effect; % is set by controls: 0 for no effect and ±100 for the full control effect; nearly all actives have a fitted effect of over 60% in size
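AlphaScreen displacement: compounds (up to 110uM) incubated 30 min at room temperature with a preformed 50 nM BAZ2B/50 nM biotinylated H3K14Ac peptide complex in PBS pH 7.4 with Tween-20. Donor and acceptor beads at 10 ug/mL final added, 20 min light-protected before reading.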
CtBP-E1A blk = qHTS Assay for Inhibitors of the CtBP/E1A Interaction; CtBP / adenovirus E1A interaction (AlphaScreen); AlphaScreen GST-E1A/His-CtBP binding, 1536-well; hits give low values; activity change, % (test concentration not listed); actives 0.49% (n = 340,000); AID 651724, 2012; in the data active = activity change below about -65%; inconclusive = mostly about -30% to -63%; note: % is set by controls: 0 for no effect and ±100 for the full control effect
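GST-E1A and His-tagged CtBP (125 nM each as 5X stock) were preincubated with pin-transferred compound for 2 h at 37 °C in the dark, then glutathione donor and nickel acceptor beads were added for 1 h before AlphaScreen reading.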
* = called active by the depositor; ? = inconclusive; . = no result given; [ ] = another dose, or the depositor's remark. Unless noted, calls come from the whole dose curve; as a rule, active = well fitted inhibition curve with a large enough effect; inconclusive = small, poorly fitted or top-dose-only effect; inactive = no such curve, though single readings can be large or run the other way.

SMILES	HP1b binding inh	JMJD2A Tudor inh	Six1-Eya2 inh	G9a inh	BAZ2B inh	CtBP-E1A blk
c1ccc(-c2ccc(-c3cnc4n3CCCCC4)cc2)cc1	-43%	56µM*	-18	18µM*	50µM*	-15
c1cc2cn[nH]c2cc1NC1CCCCCC1	-3%	?	-7	4.5µM*	?	12
CCOc1cc2c(cc1OCC)C(c1ccccc1)N(c1ccccc1)C(=O)C2 (configuration not stated)	31%	-13%	0	24%[59 µM]	-30%	-5
CC1CN2C(c3ccc([N+](=O)[O-])cc3)=CSC2=N1 (configuration not stated)	?	79µM*	-6	14%[0.501 µM]	-6%	-16
O=C(NCCc1ccccc1)C1CCC(=O)N(Cc2ccc(Cl)cc2)C1 (configuration not stated)	32%	-4%	6	49%	-5%	0
O=S(=O)(c1ccc(Br)cc1)N1CCCN(Cc2ccccc2F)CC1	37%	12%	-6	-8%	0%	-15
Cc1c(/C(O)=C2/C(=O)C(=O)N(CCN3CCOCC3)C2c2ccccn2)cnn1-c1ccccc1 (configuration not stated)	37%	50µM*	-13	7.9µM*	25µM*	-4
Cc1cc(C)n2nc(CNC(=O)c3ccccc3Cl)nc2n1	32%	2%	.	6%[59 µM]	-1%	.
COc1ccc(OCC(=O)NNC(=O)C(=O)N2CCCC2)cc1	34%	-4%	5	20µM*	?	18
CCCc1ccc(OCC(=O)Nc2scc(-c3cccs3)c2C(=O)OC)cc1	1%	-3%	.	?	7%	.
COc1cccc(NC(=S)N2CCN(c3ccccn3)CC2)c1	8%	89µM*	-3	-1%	-10%	-5
O=c1c(-c2cccc([N+](=O)[O-])c2)[n+]([O-])c2ccccc2n1O	-1%	56µM*	2	?	?	2
CC1CN(C(=O)/C=C/c2ccccc2[N+](=O)[O-])CC(C)O1 (configuration not stated)	23%[57 µM]	10µM*	-6	-4%	-14%	1
CCOC(=O)Cc1csc(NC(=O)CCc2ccccc2)n1	13%	-10%	3	-8%	-9%	-5
COc1cccc(C2=CC(c3cccc(OC)c3OC)n3nnnc3N2)c1 (configuration not stated)	54%	-12%	-7	10µM*	-5%	-1
COc1cccc(NC(=O)Cn2c(=O)n(Cc3ccccc3)c(=O)c3c2c2cc(C)ccc2n3C)c1	8%	-8%	.	-3%[59 µM]	-12%	.
CCN(CC)CCC(c1ccc(N(C)C)cc1)c1c(OC)cc(OC)c2c(C)cc(=O)oc12 (configuration not stated)	?	35µM*	.	.	.	.
CC1CCN(CCNC(=S)Nc2ccc(Cl)cc2)CC1	36%	-7%[57.1 µM]	3	45µM*	1%	4
COc1ccc(-n2nc3c(N4CCCC(C(=O)NCc5ccc(C)cc5)C4)nnc(C)c3c2C)cc1 (configuration not stated)	14%	56µM*	.	?	50µM*	.
Cc1cc(C)n(CCc2nc3c4ccccc4nc(SCc4ccc(Cl)cc4)n3n2)n1	-6%	-23%	.	1%[59 µM]	-2%	.
CCN(CC(=O)NCc1ccc(Cl)cc1)C(=O)c1ccc(C#N)cc1	32%	-6%	3	40µM*	-6%	3
C=CCN1CCc2nc(N)sc2CC1	18%	-14%	-1	16µM*	-3%	-12
CCN(CC)CC(O)Cn1c(-c2cccc(Cl)c2)nc2cc(C)c(C)cc21 (configuration not stated)	31%	-14%	8	2%	0%	-16
Cc1c(C(=O)N2CCCC2)oc2c1-c1[nH]ncc1CC2	24%	-15%	1	50µM*	-5%	0
Cc1cc(=O)n(CC(=O)N2CCCc3ccccc32)c2c1c(C)nn2-c1cccc(F)c1	4%	-12%	.	12%[59 µM]	-5%	.
SMILES	HP1b binding inh	JMJD2A Tudor inh	Six1-Eya2 inh	G9a inh	BAZ2B inh	CtBP-E1A blk
COc1ccc(/C=C2/SC(=S)N(c3ccc(S(=O)(=O)Nc4nccs4)cc3)C2=O)cc1	20µM*	16µM*	-21	-49%	?	-30
CCOC(=O)c1nnsc1NC(C)=O	28%	-2%	-5	-3%	12%	6
O=S(=O)(c1ccc(Oc2ccccc2)cc1)N1CCOCC1	31%	7%	10	-9%[59 µM]	1%	7
CCC(=O)Nc1cccc(-c2ccc(N3CCCCC3)nn2)c1	44%	2%	-1	-3%	-8%	.
CC(=O)c1ccc(N=Nc2ccc(N(C)C)cc2)cc1	-19%	-31%	?	-51%	1.1µM*	-13
CCOC(=O)c1cnc2c(C)c(Cl)ccc2c1Nc1ccc(N2CCOCC2)cc1	-27%	?	.	7.9µM*	10µM*	.
O=c1[nH]n(-c2ccccc2)c(=O)c2ccccc12	4%	-19%	8	3%	12%	1
COc1ccc(C[C@@H]2c3cc(OC)c(OC)cc3CC[N@+]2(C)CCC(=O)OCCCCCOC(=O)CC[N@@+]2(C)CCc3cc(OC)c(OC)cc3[C@H]2Cc2ccc(OC)c(OC)c2)cc1OC	.	.	.	26%[21.5 µM]	.	.
CC(C)N(N=Nc1ccc([N+](=O)[O-])cc1)C(C)C	9%	-30%	-8	-8%[59 µM]	-8%	.
O=C(N/N=C/c1ccc(N2CCOCC2)s1)c1ccccc1Cl	-22%	?	-2	?	-34%	-5
O=[N+]([O-])c1ccc(N2CCN(Cc3cccc([N+](=O)[O-])c3)CC2)cc1	-7%	?	-17	-11%	?	-29
Cc1cccc(Nc2nc(-c3cccs3)cs2)n1	-22%	-23%	-3	8.9µM*	-32%	-2
COc1c(Cl)cc(Cl)cc1/C=C(\C#N)c1nc2ccccc2[nH]1	1%	0%	.	-4%[59 µM]	-1%	.
Cc1ccc(C)c2c1CCCC2=O	.	.	-3	.	.	-16
CCOC(=O)[C@]12CCC=C1N(Cc1ccco1)C(=O)[C@H](CC(=O)N1CCC(c3ccccc3)CC1)C2	.	.	-4	.	.	-19
Fc1ccccc1Nc1nc2c(s1)CCc1ccccc1-2	.	.	.	6.3µM*	?	.
CC1(C)OC2C(CO)OC(n3cnc4c(=S)nc(N)[nH]c43)C2O1 (configuration not stated)	.	.	2	.	.	2
